Data on 21 compounds can be found in PubChem BioAssay (EPA / NIEHS).

The target in assay [1] is Paired box protein Pax-6 (Homo sapiens) (UniProt P26367). Description: ATG_Pax6_CIS: Attagene CIS-FACTORIAL HepG2 Assay for human Paired Box 6 (PAX6) (AID 2282956). The settings on record: HepG2 CIS-FACTORIAL PAX6 reporter transcription, RNA readout; actives raise or lower the signal. The method in brief: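 HepG2 cells transiently transfected with multiplexed cis-promoter reporter units (endogenous TF activity) were dosed for 24 h. Reporter mRNA was quantified by RT-PCR, 6-FAM labeling, HpaI digestion and capillary electrophoresis; bidirectional fitting versus DMSO baseline.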
Chain of Paired box protein Pax-6 (Homo sapiens) (P26367 whole entry, looked up): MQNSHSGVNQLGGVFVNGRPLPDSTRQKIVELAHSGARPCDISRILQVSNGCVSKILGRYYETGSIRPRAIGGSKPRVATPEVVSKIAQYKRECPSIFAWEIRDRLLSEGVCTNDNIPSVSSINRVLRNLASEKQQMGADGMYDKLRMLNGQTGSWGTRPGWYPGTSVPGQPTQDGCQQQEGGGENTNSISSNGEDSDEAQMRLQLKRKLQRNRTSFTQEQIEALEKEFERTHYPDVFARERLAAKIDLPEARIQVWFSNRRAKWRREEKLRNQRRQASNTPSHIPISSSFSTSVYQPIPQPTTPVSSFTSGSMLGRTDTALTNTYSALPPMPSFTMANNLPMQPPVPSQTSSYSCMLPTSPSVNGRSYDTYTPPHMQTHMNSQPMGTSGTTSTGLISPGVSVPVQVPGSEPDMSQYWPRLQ

Assay [2] is described as follows: ATG_PXRE_CIS: Attagene CIS-FACTORIAL HepG2 Assay for human Pregnane X Receptor Element (PXRE) (AID 2282957). The settings on record: HepG2 Attagene CIS-FACTORIAL PXRE reporter, mRNA; actives raise or lower the signal. In outline: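 Multiplexed cis-reporter assay in transiently transfected human HepG2 cells; 24 h chemical exposure. Reporter transcripts quantified by RT-PCR with fluorescent labeling and capillary electrophoresis.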

Assay [3] can be described thus: ATG_PPRE_CIS: Attagene CIS-FACTORIAL HepG2 Assay for human Peroxisome Proliferator-activated Response Element (PPRE) (AID 2282958). To be noted: HepG2 PPRE cis-element reporter, Attagene transcription factor profiling; actives raise or lower the signal. The method in brief:
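Transcript-level reporter induction in transfected HepG2 cells after 24 h chemical exposure, quantified by fluorescence from RT-PCR products separated by capillary electrophoresis.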

A short description of assay [4]: ATG_Sox_CIS: Attagene CIS-FACTORIAL HepG2 Assay for human SRY-box transcription factor (SOX) (AID 2282960). The settings on record: HepG2 Attagene cis-factorial SOX reporter, mRNA; actives raise or lower the signal. In outline:
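Cells were transfected with reporter constructs under cis-regulatory promoters, then exposed to chemicals for 24 h. Reporter transcripts were quantified by fluorescence after RT-PCR and capillary electrophoresis; activity was fitted in both directions against DMSO.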

Assay [5] addresses Transcription factor Sp1 (Homo sapiens) (UniProt P08047). Nature of the assay: ATG_Sp1_CIS: Attagene CIS-FACTORIAL HepG2 Assay for human Specificity Protein 1 (Sp1) (AID 2282961). To be noted: HepG2 Sp1 cis-reporter transcription, actives raise or lower the signal. In outline: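 Measures mRNA induction of an Sp1-linked reporter in HepG2 cells 24 h post-dosing. Multiplexed reporters read by RT-PCR and capillary electrophoresis; DMSO serves as negative control and baseline.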

The nature of assay [6]: ATG_SREBP_CIS: Attagene CIS-FACTORIAL HepG2 Assay for human Sterol Regulatory Element Binding (SREBP) (AID 2282962). To be noted: HepG2 Attagene cis-factorial SREBP reporter, mRNA; actives raise or lower the signal. The method in brief: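 HepG2 cells transiently transfected with multiplexed cis-element reporter units report endogenous transcription factor activity. After 24 h of chemical exposure, reporter mRNA was quantified by RT-PCR, 6-FAM labelling, HpaI digestion and capillary electrophoresis; bidirectional fits used DMSO as baseline.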

Assay [7] can be described thus: ATG_TA_CIS: Attagene CIS-FACTORIAL HepG2 Assay for human TA Basal Promoter (AID 2282964). To be noted: HepG2 Attagene CIS-factorial TA basal promoter reporter; actives raise or lower the signal. The method in brief:
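HepG2 cells transiently transfected with multiplexed cis-promoter reporter units, dosed 24 h. Reporter mRNA measured by RT-PCR, 6-FAM labelling, HpaI digestion and capillary electrophoresis; bidirectional fit versus DMSO baseline, serving as background control.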

A short description of assay [8]: ATG_TCF_b_cat_CIS: Attagene CIS-FACTORIAL HepG2 Assay for human T-Cell-Factor with beta-catenin (TCF/b-cat) (AID 2282965). The settings on record: HepG2 TCF/beta-catenin cis-reporter transcription, actives raise or lower the signal. In outline:
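Using capillary electrophoresis as the read-out, labelled reporter cDNA fragments from transiently transfected HepG2 were sized and quantified. Exposure lasted 24 hours; activity in either direction was referenced to DMSO.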

Assay [9] concerns the target Signal transducer and activator of transcription 3 (Homo sapiens) (UniProt P40763). Nature of the assay: ATG_STAT3_CIS: Attagene CIS-FACTORIAL HepG2 Assay for human Signal Transducer and Activator of Transcription 3 (STAT3) (AID 2282963). To be noted: HepG2, Attagene cis-factorial STAT3 reporter transcription; actives raise or lower the signal. The method in brief:
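Transcript-level reporter assay. HepG2 transient MRTU transfection, 24 h exposure, fluorescence detection after RT-PCR and CE; DMSO baseline.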

A short description of assay [10]: ATG_RORE_CIS: Attagene CIS-FACTORIAL HepG2 Assay for human RAR-related Orphan Receptor Element (RORE) (AID 2282959). To be noted: HepG2 Attagene cis-factorial RORE reporter, mRNA; actives raise or lower the signal. In outline:
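Multiplexed reporter assay measuring mRNA induction from a cis promoter element in transiently transfected HepG2 cells after 24 h treatment. Detection via RT-PCR and capillary electrophoresis fluorescence; DMSO serves as baseline.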

The source made the active and inactive calls. The calls were made as follows: active = hit-call score of the fitted dose curve at least 0.9, where 1 is the maximum; inactive = score below 0.9.

Chain of Transcription factor Sp1 (Homo sapiens) (P08047 whole entry, looked up): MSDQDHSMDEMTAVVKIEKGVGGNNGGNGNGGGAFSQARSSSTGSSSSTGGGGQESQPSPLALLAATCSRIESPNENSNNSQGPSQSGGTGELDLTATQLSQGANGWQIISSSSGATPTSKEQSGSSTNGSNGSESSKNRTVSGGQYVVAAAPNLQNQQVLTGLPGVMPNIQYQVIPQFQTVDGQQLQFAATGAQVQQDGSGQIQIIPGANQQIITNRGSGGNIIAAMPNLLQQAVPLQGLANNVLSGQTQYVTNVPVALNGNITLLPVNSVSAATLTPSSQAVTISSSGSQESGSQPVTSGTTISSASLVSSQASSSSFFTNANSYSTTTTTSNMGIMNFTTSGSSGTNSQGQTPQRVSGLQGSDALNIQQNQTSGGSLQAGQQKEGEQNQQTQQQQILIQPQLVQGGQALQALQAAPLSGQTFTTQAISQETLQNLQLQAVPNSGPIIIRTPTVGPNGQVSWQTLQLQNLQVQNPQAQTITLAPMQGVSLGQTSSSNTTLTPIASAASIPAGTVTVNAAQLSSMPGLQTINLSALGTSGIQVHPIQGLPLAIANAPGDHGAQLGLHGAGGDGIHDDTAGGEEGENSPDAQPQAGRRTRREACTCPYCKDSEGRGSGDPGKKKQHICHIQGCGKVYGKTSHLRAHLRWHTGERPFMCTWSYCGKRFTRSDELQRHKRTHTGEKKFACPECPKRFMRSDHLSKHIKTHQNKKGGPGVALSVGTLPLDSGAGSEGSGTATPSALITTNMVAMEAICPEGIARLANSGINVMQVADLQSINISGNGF
Chain of Signal transducer and activator of transcription 3 (Homo sapiens) (P40763 whole entry, looked up): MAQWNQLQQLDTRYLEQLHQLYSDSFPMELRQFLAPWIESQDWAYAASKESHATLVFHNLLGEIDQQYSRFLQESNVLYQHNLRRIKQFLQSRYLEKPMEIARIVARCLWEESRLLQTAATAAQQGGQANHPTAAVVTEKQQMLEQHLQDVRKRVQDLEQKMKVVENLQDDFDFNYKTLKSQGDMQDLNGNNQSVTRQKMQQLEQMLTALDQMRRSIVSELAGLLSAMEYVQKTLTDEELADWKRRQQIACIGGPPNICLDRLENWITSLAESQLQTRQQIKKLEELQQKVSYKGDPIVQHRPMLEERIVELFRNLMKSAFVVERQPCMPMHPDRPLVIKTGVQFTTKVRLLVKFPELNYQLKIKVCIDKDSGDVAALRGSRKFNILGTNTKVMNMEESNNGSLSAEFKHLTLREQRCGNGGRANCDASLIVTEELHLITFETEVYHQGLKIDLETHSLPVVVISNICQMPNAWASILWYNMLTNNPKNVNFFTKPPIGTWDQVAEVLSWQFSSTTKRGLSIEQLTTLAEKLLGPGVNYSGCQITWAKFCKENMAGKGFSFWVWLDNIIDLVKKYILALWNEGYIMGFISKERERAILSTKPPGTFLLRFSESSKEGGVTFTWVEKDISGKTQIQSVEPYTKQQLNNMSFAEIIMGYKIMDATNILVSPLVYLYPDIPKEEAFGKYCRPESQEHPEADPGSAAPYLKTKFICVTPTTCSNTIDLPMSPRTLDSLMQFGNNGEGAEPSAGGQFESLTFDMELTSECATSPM

Regarding `NCCCN1CCOCC1`, the result in [1], in assay [2], in assay [3], in assay [4], in assay [5] and in [6] was inactive. Further, the compound was classed as inactive in [7] and in assay [8].
Consider `C=C(C)C(=O)OCCOC(=O)CC(C)=O`, for which the result in assay [1], in assay [2], in [3], in [4], in assay [5] and in assay [6] was inactive. The result in [9], in assay [7] and in [8] was inactive.
For `CCC(=O)OCCC(C)CCC=C(C)C` (stereo not drawn), the outcome in assay [1], in [10], in assay [4], in assay [5], in assay [6] and in assay [9] was inactive. Further, the compound was called inactive in [7] and in [8]. In [2], the AC50 is 41.1 µM (active).
`CCCCCCOC(=O)CC`: the compound was classed as inactive in assay [1], in assay [2], in [3], in [4], in assay [5] and in [6]. The outcome in assay [9], in [7] and in assay [8] was inactive.
As for `COc1nc(C)nc(N)n1`, the outcome in [1], in assay [2], in assay [10], in assay [4], in assay [5] and in [6] was inactive. Moreover, the compound was classed as inactive in assay [9], in [7] and in assay [8].
Take `CCCCCC=CCC(=O)OC`: the outcome in assay [1], in [10], in assay [4], in [5], in assay [6] and in [9] was inactive. The result in [7] and in [8] was inactive. Also, the AC50 in assay [2] was 100 µM (active).
With `COc1ccc(O)cc1`, the result in assay [1], in assay [3], in assay [4], in assay [5], in assay [6] and in assay [9] was inactive. The compound was classed as inactive in [7] and in [8]. Moreover, the AC50 in assay [2] is 57.5 µM (active).
`CCOC(=S)SSC(=S)OCC`: the compound was called inactive in assay [1], in assay [2], in [3], in [4], in [6] and in [9]. For the same compound, the compound was classed as inactive in [8].
For `Clc1cccc(Cl)n1`, the compound was classed as inactive in assay [1], in [2], in [3], in assay [4], in assay [6] and in assay [9]. In addition, the result in assay [7] and in [8] was inactive.
Regarding `CC(=O)C(=O)O`, the outcome in [1], in assay [2], in assay [3], in assay [4], in assay [5] and in assay [6] was inactive. Moreover, the result in assay [9], in assay [7] and in assay [8] was inactive.
As to `NC(N)=NC(=O)c1nc(Cl)c(N)nc1N`, the call in assay [1], in assay [2], in [10], in assay [4], in assay [5] and in assay [6] was inactive. The result in [9], in [7] and in [8] was inactive.
Regarding `CC(=O)OCC=Cc1ccccc1`, the compound was classed as inactive in assay [1], in [3], in assay [4], in assay [5], in assay [6] and in assay [7]. Besides, the call in assay [8] was inactive. Moreover, in assay [2], the AC50 was 32.1 µM (active).
As for `O=[N+]([O-])c1ccc(Nc2ccc(Nc3ccccc3)c(S(=O)(=O)O)c2)c([N+](=O)[O-])c1`, the compound was classed as inactive in assay [1], in [4], in [5], in [6], in assay [9] and in [7]. Moreover, the values for the AC50 in [2], in assay [10] and in [8] were 27 µM (active), 40.1 µM (active) and 134 µM (active), respectively.
As for `CN(C)c1ccc(O)c2c1C[C@H]1C[C@H]3[C@H](N(C)C)C(=O)C(C(N)=O)=C(O)[C@@]3(O)C(=O)C1=C2O`, the compound was classed as inactive in [1], in assay [2], in assay [10], in [4], in [5] and in assay [6]. Further, the compound was called inactive in [9], in [7] and in assay [8].
For the compound `CCCCCCCCCOC(C)=O`, the outcome in assay [1], in [3], in assay [4], in [5], in assay [6] and in assay [9] was inactive. Also, the outcome in assay [7] and in [8] was inactive. In addition, in assay [2], the AC50 is 49 µM (active).
In the case of `COc1ccc(Cl)cc1C`, the compound was classed as inactive in [1], in assay [2], in [10], in assay [4], in assay [5] and in assay [6]. Besides, the result in assay [9] and in assay [8] was inactive.
Regarding `c1ccc2[nH]ccc2c1`, the result in assay [1], in assay [10], in assay [4], in [5], in assay [6] and in assay [9] was inactive. Besides, the result in assay [7] and in assay [8] was inactive. In assay [2], the AC50 is 29.9 µM (active).
On to `CC1(C)[C@@H]2CC[C@@]1(C)[C@H](O)C2`, for which the compound was classed as inactive in assay [1], in assay [2], in [10], in assay [4], in [5] and in [6]. In addition, the call in assay [9], in assay [7] and in assay [8] was inactive.
Regarding `CN(CCOc1ccc(CC2SC(=O)NC2=O)cc1)c1ccccn1` (stereo not drawn), the compound was called inactive in assay [1], in assay [4], in assay [5], in assay [9], in assay [7] and in [8]. The AC50 is 6.08 µM (active) in assay [2], 9.64 µM (active) in [10] and 5.58 µM (active) in [6].
As for `O=[N+]([O-])c1ccc(C=Cc2ccc([N+](=O)[O-])cc2S(=O)(=O)O)c(S(=O)(=O)O)c1`, the compound was classed as inactive in assay [1], in assay [2], in assay [10], in [4], in [5] and in assay [6]. For the same compound, the result in assay [9], in assay [7] and in assay [8] was inactive.
Take `C[C@]12CC[C@H]3[C@@H](CCC4=CC(=O)CC[C@@]43C)[C@@H]1CC[C@@H]2C(=O)CO`: the AC50 in [1] was 100 µM (active); in assay [2] it was 1.7 µM (active); in [7], 61 µM (active); in assay [8], 100 µM (active). In addition, the result in [10], in assay [4], in assay [5], in assay [6] and in assay [9] was inactive.
